Measured values reported in PubChem BioAssay (NCI).
Where “and” joins values, the source holds several entries; their conditions need not be identical. Equal entries are not always repeated. This is part of a sample that, as a whole, favours compounds with a hit. Of some 83,000 tested, about 20% had one in any assay.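 48-hour exposure, single concentration, 96-well plates; percent growth endpoint where 0 means no net growth. Active: below 10.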 Calls of active or inactive are those of the source.

Each compound was assayed on MCF7 breast (assay: NCI-60 one-dose screen, 48 h (100 = growth as untreated, 0 = no growth, -100 = all killed)). Conditions: 10 µM unless noted.

Row | Compound | growth
1 | N#CC1=C(N)OC(c2cccc([N+](=O)[O-])c2)C1(C#N)C#N (stereo not drawn) | -9.78% [100 µM] (active) and -88.5% [100 µM] (active)
2 | N#Cc1c(=N)cc2c3ccccc3oc3c(C#N)c(N)[nH]c1c32 | 74.3% [100 µM] (inactive) and 24.3% [100 µM] (inactive)
3 | Cc1c2c(c(O)c3c(O)cccc13)C(=O)C1(O)C(O)=C(C(=O)NCNc3ccc(C(N)=O)cn3)C(=O)C(N(C)C)C1C2 (stereo not drawn) | -81.9% [100 µM] (active) and -89.4% [100 µM] (active)
4 | CCOC(=O)/C(C#N)=C(/NNc1ccccc1)c1ccncc1C(=O)O | 28.2% [100 µM] (inactive) and 39.1% [100 µM] (inactive)
5 | C/C(Cl)=N/OC(=O)Nc1ccc(S(N)(=O)=O)c(C)c1 | -72.4% [100 µM] (active) and -89.8% [100 µM] (active)
6 | COc1cc2c(cc1-c1coc3cc(OCC=C(C)C)ccc3c1=O)OCO2 | -12% [100 µM] (active) and -54.2% [100 µM] (active)
7 | NNC1=N/C(=C\c2ccco2)C(Cl)=N1 | 16.5% [100 µM] (inactive) and -15.6% [100 µM] (active)
8 | CC(=O)c1cc2c(s1)C(=O)c1ccsc1C2=O | -62.9% [100 µM] (active) and -100% [100 µM] (active)
